In PubChem BioAssay (NCI) one finds growth data, which are given here for seven compounds.

This is part of a sample that, as a whole, favours compounds with a hit. Of some 83,000 tested, about 20% had one in any assay.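 Single-concentration screen, 48 h exposure, 96-well plates. Endpoint: percent growth. Below 10 = active.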 Values without a mark were called inactive. Active and inactive are the calls of the source.

Some test systems named below: DU-145 prostate; K-562 leukemia; MALME-3M melanoma; MDA-MB-231 breast; RXF 393 renal; SF-268 CNS; SF-295 CNS; SF-539 CNS; UACC-257 melanoma; M14 melanoma; HCT-15 colon; HT29 colon; SNB-75 CNS; SNB-19 CNS; U251 CNS; PC-3 prostate; SK-MEL-5 melanoma; UACC-62 melanoma; LOX IMVI melanoma; SK-MEL-28 melanoma.
What all share (assay): NCI-60 one-dose screen, 48 h (100 = growth as untreated, 0 = no growth, -100 = all killed)
What all share (conditions): 10 µM unless noted

In the case of `C[C@]12CCc3c(ccc4cc(O)ccc34)[C@@H]1CC[C@H]2O`, the growth with DU-145 prostate was 104%; with K-562 leukemia, 94.9%; in the assay with MALME-3M melanoma, 101%; in the assay with MDA-MB-231 breast it was 88.3%; with RXF 393 renal, 97.2%; in the assay on SF-268 CNS, 91.4%. In addition, the growth in the assay on SF-295 CNS was 84.9%; in the assay with SF-539 CNS, 91%; in the assay on UACC-257 melanoma it was 102%; with M14 melanoma it was 101%; with HCT-15 colon, 93.4%; in the assay on HT29 colon, 104%. Besides, the growth in the assay on SNB-75 CNS is 89.2%; with SNB-19 CNS it was 87.2%; in the assay on U251 CNS, 101%; in the assay on PC-3 prostate it was 88.8%; in the assay with SK-MEL-5 melanoma it was 101%; with UACC-62 melanoma it was 61.4%. In the assay on LOX IMVI melanoma, the growth is 96.4%.
`CC1=CC[C@@H]2C(C)(C)C(=O)CC[C@@]2(C)[C@@H]1COc1ccc2ccc(=O)oc2c1`: the growth in the assay with DU-145 prostate is 88.3%; in the assay with K-562 leukemia, 60.1%; in the assay on MALME-3M melanoma, 78%; with MDA-MB-231 breast, 89.4%; with RXF 393 renal, 68.6%; in the assay with SF-268 CNS, 86.4%. For the same compound, the growth in the assay on SF-295 CNS is 69%; with SF-539 CNS it was 87.5%; with UACC-257 melanoma, 91.4%; in the assay with M14 melanoma, 89%; with HCT-15 colon it was 78.6%; in the assay with HT29 colon, 78.5%. The growth in the assay with SNB-75 CNS is 76.6%; with SNB-19 CNS, 81%; in the assay with U251 CNS it was 87.5%; in the assay with PC-3 prostate, 58.4%; in the assay on SK-MEL-5 melanoma, 26.1%; in the assay on UACC-62 melanoma, 41.9%. Further, in the assay on LOX IMVI melanoma, the growth is 87.9%.
Turning to `C#CCNC(=O)CC[C@@H](C)[C@H]1CC[C@H]2[C@@H]3CC[C@@H]4CC(=O)CC[C@]4(C)[C@H]3CC[C@]12C`, the growth in the assay with DU-145 prostate is -38.1% [100 µM] (active); with K-562 leukemia, 4.55% [100 µM] (active); in the assay with MALME-3M melanoma, -82.2% [100 µM] (active); in the assay with MDA-MB-231 breast it was -78% [100 µM] (active); with RXF 393 renal it was -76.1% [100 µM] (active); in the assay on SF-268 CNS, -20.4% [100 µM] (active). For the same compound, the growth in the assay on SF-295 CNS is -51.3% [100 µM] (active); in the assay on SF-539 CNS, -82.6% [100 µM] (active); in the assay on UACC-257 melanoma it was -0.129% [100 µM] (active); in the assay on M14 melanoma, -22.4% [100 µM] (active); in the assay with HCT-15 colon it was 1.91% [100 µM] (active); in the assay with HT29 colon, -25% [100 µM] (active). Also, the growth in the assay with SNB-75 CNS is -58.3% [100 µM] (active); in the assay on SNB-19 CNS, 14.8% [100 µM]; in the assay with U251 CNS it was -43.4% [100 µM] (active); in the assay on PC-3 prostate, -14.6% [100 µM] (active); with SK-MEL-5 melanoma it was -86.5% [100 µM] (active); in the assay with UACC-62 melanoma, -74% [100 µM] (active). In addition, the growth in the assay on LOX IMVI melanoma was -71.6% [100 µM] (active).
Regarding `CCOc1ccc(/C=C(\C#N)c2cc3ccccc3[nH]2)cc1`, the growth in the assay with DU-145 prostate was 81%; in the assay with K-562 leukemia, 15.3%; in the assay on MALME-3M melanoma it was 60%; with MDA-MB-231 breast, 71.9%; with RXF 393 renal, 58.6%; with SF-268 CNS, 84.2%. Besides, the growth in the assay with SF-295 CNS was 58.3%; in the assay on SF-539 CNS it was 68.3%; in the assay with UACC-257 melanoma, 79.2%; with M14 melanoma it was 39%; with HCT-15 colon, 28.8%; in the assay with HT29 colon it was 13.8%. Moreover, the growth was 67.1% in the assay with SNB-75 CNS; 80.2% with SNB-19 CNS; 41.7% in the assay on U251 CNS; 68.2% in the assay on PC-3 prostate; 72.2% with SK-MEL-5 melanoma; 43.9% with UACC-62 melanoma. The growth in the assay with LOX IMVI melanoma was 46.4%.
Take `C[C@@H](NC(=O)[C@@H](CC(=O)N1CCC(N2CCCCC2)CC1)N1C(=O)[C@@H](N2C(=O)OC[C@@H]2c2ccccc2)[C@H]1/C=C/c1cccc(Cl)c1)c1ccccc1`: the growth is 88.1% in the assay on DU-145 prostate; -8.32% (active) in the assay with K-562 leukemia; -33.7% (active) with MALME-3M melanoma; 33.2% with MDA-MB-231 breast; 60.5% in the assay on RXF 393 renal; 67.9% with SF-268 CNS. For the same compound, the growth with SF-295 CNS was 82%; in the assay on SF-539 CNS, 75.7%; in the assay on UACC-257 melanoma, 57.2%; in the assay on M14 melanoma it was -46.6% (active); with HCT-15 colon, 32.8%; with HT29 colon, 1.92% (active). Further, the growth in the assay on SNB-75 CNS was 70.8%; in the assay on SNB-19 CNS it was 82.2%; with U251 CNS it was 55.2%; with PC-3 prostate, 56.1%; with SK-MEL-5 melanoma, -89% (active); with UACC-62 melanoma, 89.5%. Also, the growth with LOX IMVI melanoma was -43.2% (active).
As for `N/C(=N\c1nc2ccccc2[nH]1)NC(=O)Cc1cccc2ccccc12`, the growth was 92.8% in the assay with DU-145 prostate; 107% in the assay with K-562 leukemia; 68.3% in the assay with MALME-3M melanoma; 84.6% in the assay with MDA-MB-231 breast; 92% in the assay on RXF 393 renal; 86.5% in the assay with SF-268 CNS. The growth in the assay with SF-295 CNS was 98.7%; with SF-539 CNS, 91.3%; with UACC-257 melanoma it was 6.29% (active); in the assay with M14 melanoma it was 107%; in the assay on HCT-15 colon, 71.7%; with HT29 colon, 83.5%. The growth in the assay with SNB-75 CNS is 87.5%; in the assay with SNB-19 CNS, 87.6%; in the assay on U251 CNS, 80.6%; with PC-3 prostate, 80%; in the assay with SK-MEL-5 melanoma it was 82.2%; in the assay on UACC-62 melanoma it was 81.8%. Moreover, in the assay with LOX IMVI melanoma, the growth was 81.4%.
Consider `CC1(C)NCCC[C@]2(C)[C@H]3C=CC4=C5C[C@](C)(CO)CC[C@]5(C)CC[C@@]4(C)[C@]3(C)CC[C@@H]12`, for which the growth was -89.5% [100 µM] (active) with DU-145 prostate; -25.4% [100 µM] (active) in the assay with K-562 leukemia; -82.6% [100 µM] (active) in the assay with MALME-3M melanoma; -94% [100 µM] (active) in the assay on MDA-MB-231 breast; -70.4% [100 µM] (active) in the assay with RXF 393 renal; -69.9% [100 µM] (active) with SF-268 CNS. Further, the growth in the assay on SF-295 CNS is -90.1% [100 µM] (active); in the assay on SF-539 CNS it was -93.3% [100 µM] (active); in the assay on UACC-257 melanoma, -80.5% [100 µM] (active); in the assay with M14 melanoma it was -82.1% [100 µM] (active); with HCT-15 colon, -89.3% [100 µM] (active); in the assay on HT29 colon, -62.1% [100 µM] (active). Besides, the growth is -97.7% [100 µM] (active) in the assay on SNB-75 CNS; -90.4% [100 µM] (active) in the assay on SNB-19 CNS; -59.7% [100 µM] (active) in the assay with U251 CNS; -79.1% [100 µM] (active) with PC-3 prostate; -91.5% [100 µM] (active) in the assay with SK-MEL-5 melanoma; -94.3% [100 µM] (active) in the assay on UACC-62 melanoma. Further, the growth is -91.5% [100 µM] (active) with LOX IMVI melanoma and -97.3% [100 µM] (active) in the assay on SK-MEL-28 melanoma.
